Bioassay records: PubChem BioAssay, National Center for Advancing Translational Sciences (NCATS)
PNC assembly inh = perinucleolar compartment assembly inhibition; activity change (PNC), negative = inhibition, % at 10 µM; 140,000 compounds, 3.1% hits; PC3M PTB-GFP, PNC prevalence imaging, 16 h; active compounds read low;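 active means readout at or below -70, meaning at least 70% loss of cells showing the perinucleolar compartment, a nuclear body marking cancer cells; inconclusive means readout between -30 and a set limit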;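 further: plate controls were DMSO wells for no effect and camptothecin positive control wells for full effect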
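Read-out is percentage of cells bearing a perinucleolar compartment, from automated 20x imaging of fixed, Hoechst-stained PC3M PTB-GFP cells. Cells were seeded 4 h, then exposed 16 h to compound (23 nl of library stock) in duplicate plates.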
IMPase cell inh = cell-permeable inhibitors of inositol monophosphatase (IMPase) | CHO-M1 cells, IP1 accumulation, HTRF TR-FRET ratio | 120,000 tested, under 10 active | P97697 | inhibition (IP1 accumulation), % at 46.1 µM; active means well fitted curve in the direction sought with a large enough effect in the signal ratio, not every such curve was filed as active; inconclusive means small, poorly fitted or top-dose-only effect, or a change in a side signal; inactive means no such curve, though single readings can be large or run the other way; the % refers to the signal ratio;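 further: cells stimulated with carbachol in lithium chloride buffer; plate controls were DMSO basal wells for no effect and reference inhibitor wells for full effect; higher means more IMPase inhibition seen as more IP1 and lower FRET ratio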
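Measured: the HTRF emission ratio (665/620 nm) plus the 620 nm donor channel, each fitted to the Hill equation to give AC50. Cells were CHO-M1 given compounds up to 46 uM and a 30 min carbachol stimulation at 37C.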
IMPase Li cell = cell-permeable IMPase inhibitors with lithium potentiation. CHO-M1 cells, IP1 TR-FRET (IP-One), carbachol + lithium. Potency, µM (series often up to 59.4 µM), for the others: at the highest dose activity, negative = IMPase inhibition, usual class: inhibitors. 210,000 compounds, 0.35% hits; active means well fitted inhibition curve with a large enough effect; inconclusive means small, poorly fitted or top-dose-only effect; inactive means no such curve, though single readings can be large or run the other way;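 further: IP1 builds up when IMPase is blocked and the TR-FRET signal falls; potency means the concentration at half of the fitted maximal effect; plate controls were basal vehicle for no effect and high inhibitor control for full effect; nearly all actives have a fitted effect of over 50% in size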
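Concentration–response in CHO-M1 cells, lithium-potentiated; 30 min at 37C. IP1 detected by competitive TR-FRET after 10 min lysis at RT. Hill-fitted AC50.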
HPGD block = HPGD (human) dehydrogenase inhibition. Potency, µM, without a hit: at the top dose activity change, negative = inhibition, actives largely listed as inhibitors. 150,000 compounds, 4.3% hits. AID 894. purified HPGD, NADH fluorescence kinetic, PGE2 substrate. P15428; further: potency means the concentration at half of the fitted maximal effect
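20 nM HPGD preincubated 15 min at room temperature with compound in 50 mM Tris-HCl pH 8, 0.01% Tween 20. Started with 1 mM NAD+ and 30 uM prostaglandin E2; NADH fluorescence (360/450 nm) read 5 times over 30-s intervals, last minus first.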
ALDH1A1 block = blocks purified human ALDH1A1 activity; Potency, µM (doses to about 75.3 µM), without a hit: at the highest dose activity, negative = inhibition, usual class: inhibitors; Purified ALDH1A1, NADH fluorescence, propionaldehyde substrate; 220,000 compounds, 7.3% hits; AID 1030; P00352;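 further: potency means the concentration at half of the fitted maximal effect; plate controls were no enzyme wells and a reference inhibitor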
Target sequence (P00352 whole entry, looked up): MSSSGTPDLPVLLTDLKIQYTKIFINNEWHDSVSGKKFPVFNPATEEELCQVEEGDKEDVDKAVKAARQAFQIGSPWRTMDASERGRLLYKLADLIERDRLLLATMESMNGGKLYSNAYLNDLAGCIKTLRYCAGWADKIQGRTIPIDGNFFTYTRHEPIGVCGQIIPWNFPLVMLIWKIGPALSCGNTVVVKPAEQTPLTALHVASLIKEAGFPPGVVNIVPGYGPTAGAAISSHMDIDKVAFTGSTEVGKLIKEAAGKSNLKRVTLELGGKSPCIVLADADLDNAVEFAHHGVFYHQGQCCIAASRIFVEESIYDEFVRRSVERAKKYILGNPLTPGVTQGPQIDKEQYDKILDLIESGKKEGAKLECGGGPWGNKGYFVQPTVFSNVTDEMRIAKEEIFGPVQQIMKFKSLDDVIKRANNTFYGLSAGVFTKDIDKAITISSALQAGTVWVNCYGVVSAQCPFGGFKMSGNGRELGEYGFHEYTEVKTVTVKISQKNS
* hit, by the source's call; ? = inconclusive; / = no result given; [ ] = remark or other dose. Only some compounds are listed: those with a hit (about 11% of all), similar ones and a draw of the others. Unless noted, the call rests on the fitted dose curve; in most records, active means well fitted inhibition curve with a large enough effect (not every such curve was filed as active); inconclusive means small, poorly fitted or top-dose-only effect, or another doubt; inactive means no such curve, though single readings can be large or run the other way. Unless noted, on the % scale 0 is the no-effect control and ±100 the full control effect.

SMILES	PNC assembly inh	IMPase cell inh	IMPase Li cell	HPGD block	ALDH1A1 block
CCOC(=O)c1c(-c2ccccc2)csc1NC(=O)CSc1ccccc1	-10	/	7%	-17%	?
COc1ccc(N2CC(C(=O)NCc3cccnc3)CC2=O)cc1 (configuration not stated)	-98*	-4	-17%[38.3 µM]	-10%	-4%
Cc1ccccc1NC(=S)NCc1ccco1	1	/	-2%	-14%	-7%
COc1ccc(Cn2c(C)nnc2-c2cnn(C)c2N)cc1	/	/	-12%	/	-2%
CCOC(=O)C1CCN(C(=O)CS(=O)Cc2nc(-c3ccc(C)cc3)oc2C)CC1 (configuration not stated)	12	-2	3%[38.3 µM]	-15%	25µM*
CNc1ccc(Br)cc(C(=O)/C=C/c2ccc3c(c2)OCO3)c1=O	42	5	12%[38.3 µM]	16µM*	6.3µM*
COc1ccc(C(=O)/C(=C/c2cccs2)c2nc3ccccc3o2)cc1	68	17	41%[38.3 µM]	35µM*	2µM*
CCOC(=O)/C(C#N)=C/c1cc2ccccc2nc1N1CCOCC1	9	/	?	-15%	25µM*
